Measurements: PubChem BioAssay (NCI)
This is part of a sample that, as a whole, favours compounds with a hit. Of some 83,000 tested, about 20% had one in any assay.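 Single-concentration screen, 48 h exposure, 96-well plates. Endpoint: percent growth. Below 10 = active.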 The source made the active and inactive calls.

system: NCI-H522 lung; test: NCI-60 one-dose screen, 48 h (100 = growth as untreated, 0 = no growth, -100 = all killed); conditions: 10 µM unless noted

Q: How did the growth turn out when COc1cc(/C=C/C(=O)c2ccc(Cl)cc2)ccc1Oc1nc(NCCO)nc(N2CCOCC2)n1 was run?
A: Its growth is 96.8% (inactive).

Q: O=C(Oc1ccc2ccc(=O)oc2c1)c1ccc(Cl)cc1 was tested. Which growth did it give?
A: The growth was 105% (inactive).

Q: For COc1cc(/C=C/C(=O)c2ccccc2)ccc1Oc1nc(NCCO)nc(N2CCOCC2)n1, which growth is on record?
A: The growth was 99.3% (inactive).

system: A549/ATCC NSCLC; test: as above; conditions: 10 µM unless noted

Q: For Clc1ccc2oc3c(NCCCN4CCOCC4)c4ccccc4nc3c2c1, which growth is on record?
A: The growth was 25.1% (inactive).

Q: Which growth does the source give for CN(C)c1ccc(/C=C2\Cc3c(F)ccc(Br)c3C2=O)cc1 here?
A: Its growth is 94.1% (inactive).

Q: With O=C(N/N=C/c1ccc([N+](=O)[O-])s1)c1[nH]c2ccc(Br)cc2c1-c1ccccc1 as the compound, how does the growth read?
A: Its growth is 14.5% (inactive).

Q: With CC(O)C(NC(=O)C1CCCN1C(=O)CNC(=O)C1CC(=O)NCC(=O)NC(Cc2c[nH]c3ccccc23)C(=O)NC(Cc2ccc(O)cc2)C(=O)NCC(=O)NC(CO)C(=O)NC(CCC(N)=O)C(=O)NC(Cc2c[nH]c3ccccc23)C(=O)N1)C(=O)NCC(=O)NC(CCC(N)=O)C(=O)NC(CCCNC(=N)N)C(=O)NC(CC(=O)O)C(=O)O (configuration not stated) as the compound, how does the growth read?
A: Its growth is 105% (inactive).

Q: How did the growth turn out when O=C(CN1CCOCC1)NNc1ncnc2ccccc12 was run?
A: Its growth is 105% (inactive).

Q: N#Cc1c(-c2ccc(Cl)cc2)nc(SCc2ccccc2)nc1N1CCNCC1 was tested. Which growth did it give?
A: The growth was 66.7% (inactive).

Q: Which growth does the source give for Cn1cc(-c2cc(N)n3nc(-c4cn(C)c5ccc(F)cc45)cc3n2)c2cc(F)ccc21 here?
A: Its growth is 18.5% (inactive).

Q: For CS(=O)(=O)c1ccc(-c2nc3ccccn3c2/C=N/Nc2nc(-c3ccc(Cl)cc3)cs2)cc1, which growth is on record?
A: The growth was 98.2% (inactive).

Q: O=c1/c(=C\c2ccc(-c3ccccc3)o2)sc2nc(-c3ccccc3)nn12 was tested. Which growth did it give?
A: The growth was 103% (inactive).
